# Measurements published in PubChem BioAssay AID493014 (National Center for Advancing Translational Sciences (NCATS), 2011).
# The campaign covered roughly 340,000 compounds. About 170 (0.05%) were called active. Where a call stands in place of a potency, no number is given. About 26% were inconclusive and are not listed. This is one part of a sample in which actives are shown more often than they occur. Calls follow the shape of the dose curve; as a rule, active = well fitted inhibition curve with a large enough effect in the signal ratio, with a control signal flat (not every such curve was filed as active); inconclusive = small, poorly fitted or top-dose-only effect, or effect the other way, or a change in a side signal; inactive = flat fitted curve, though single readings scatter; the % refers to the signal ratio.
# Assay: qHTS Assay to Find Inhibitors of Chronic Active B-Cell Receptor Signaling
# Details: ABC-DLBCL IkBa-CBG/CBR reporter, luminescence ratio, 4 h; series mostly up to 46.1 µM
# Excerpt: NIH Molecular Libraries Probe Production Network [MLPCN] NIH Chemical Genomics Center [NCGC] MLPCN Grant: 1 R03 DA031086-01A1 PI Name: Dr. R. Eric Davis NCGC Assay Overview: Diffuse large B-cell lymphoma (DLBCL) is the most common category of non-Hodgkin lymphoma, with ~20,000 new cases per year in the United States. DLBCL should be regarded as a collection of different neoplasms. Microarray gene expression analysis has defined two principal types of DLBCL, named for their similarity to normal B cell stages or activation states: a germinal center B-cell (GCB) type, and an activated B-cell (ABC) type. In ABC-DLBCL, a constitutive high-level activity of the NF-kappaB family of transcription factors has been observed (1) and NF-kappaB target genes are more highly expressed in ABC primary tumors than in GCB tumors. Functional studies have shown a constitutive high-level activity of the IkappaB (inhibitor of kappa-B) kinase (IKK) complex. […] Further analysis of DLBCL primary tumors for NF-kappaB target gene expression imply that although CARD11 is required for constitutive IKK activity in all ABC-DLBCL lines, mutations in CARD11 may be the root cause of IKK activation only in lines or tumors with such mutations. In other words, CARD11 mutations may explain NF-kappaB activation in only 10% of ABC-DLBCL cases. […] This process has been termed 'chronic active BCR signaling' (CABS). The goal of this screen is to find small-molecule inhibitors of the CABS pathway found in ABC-DLBCL lines using a cell-based assay that measures IkappaBalpa stability, which has already been extensively validated in the OCI-Ly3 line (PubChem AID:445; REF: 4). […] The assay uses green (CBG68) and red (CBR) emitting beetle luciferases [Chroma-GloTM developed by Promega Corp.] where the green luciferase is fused to IkappaBalpha and the red luciferase is present in its native state. Both luciferase genes are stably present in the TMD8 human ABC DLBCL cell line, but their expression is under the control of tetracycline-inducible promoters. Following the addition of doxycycline to induce expression of the luciferases, the green luminescence in control cultures rises only slowly because the CBG fusion partner IkappaBalpha is targeted by IKK activity for rapid degradation. In contrast, green luminescence rises rapidly in the presence of proteasome inhibitors or IKK inhibitors. The rise in red luminescence of CBR is not affected by proteasome or IKK inhibitors, and serves as normalization for cell number and nonspecific effects. Compounds were screened as a concentration-titration series that ranged from 46 uM to 3 nM.
# NCGC Assay Protocol Summary: Cells were seeded in 1536-well plates at 5000 cells/4uL in IMDM medium containing 0.5% FBS, w/o phenol red, 1% penicillin/streptomycin. Then, 23 nL of compounds or DMSO were delivered to each well using a pin tool. One uL 20ng/ml doxycycline was then dispensed into white solid 1536-well plates and the plates were incubated at 37C/5% C02 in a cell incubator for 4 hrs. Then 4 uL luminescent substrate mix (in-house prepared: 150 mM Tris-Cl, pH 7.6, 3 mM MgCl2, 1% Triton X-100, 5 mM DTT, 0.2 mM CoA, 0.15 mM ATP, 5 mM D-luciferin, final concentrations) was added to each well. The plate was incubated at r.t. for 10-15 min. The plates were measured on a ViewLux plate reader for green luminescence (540/20 nm filter) and red luminescence (618/8 nm filter). The green and red luminescent signals were corrected for red and green luminescence filter overlap using previously determined filter calibration constants (determined using the procedure outlined in the Promega Technical Manual; REF 4). The %Activity was determined from the ratio of corrected green/red luminescent values. MG132 were used as control. […] Red luminescent %Activity was normalized to the difference between red luminesence in basal cells (0%Activity) and zero luminescence (-100% Activity). […]
# Potency is read from the fitted curve at half-maximal effect.
row,SMILES,Potency
1,CCN(CC)c1ccc(S(=O)(=O)N2CCCCC2)cc1NC(=O)C1=COCCO1,inactive
2,CN(C)C(=O)CCc1ccc2c3c([nH]c2c1)[C@]1(CCC2CCCC2)[C@@H](C(=O)N2CCOCC2)C[C@H](CC(=O)NCc2ccco2)C(=O)N1CC3,inactive
3,O=C(NC1CCCCCC1)C1CCN(C(=O)c2ccc(Cl)cc2)CC1,inactive
4,CCN(CC)S(=O)(=O)c1ccc(N2CCOCC2)c(NC(=O)C(C)Oc2ccc(F)cc2)c1 (stereo unspecified),inactive
5,C=CC[C@@H](CC(=O)N[C@H](CO)Cc1ccccc1)C(=O)N[C@H](C)COC(=O)[C@@H](CC=C)Cc1ccc(F)cc1,inactive
6,COc1ccc(CNC(=O)C[C@H]2C[C@H](C(=O)N3CCOCC3)[C@@]3(C)c4[nH]c5cc(CCC(=O)N(C)C)ccc5c4CCN3C2=O)cc1OC,inactive
7,O=C(NCCC1CCCCN1S(=O)(=O)c1ccc(Cl)cc1)C(=O)NCc1ccco1 (stereo unspecified),inactive
8,CN(C)C(=O)COC(=O)c1cccc(S(=O)(=O)N2CC3(C)CC2CC(C)(C)C3)c1 (stereo unspecified),inactive
9,O=C(CNS(=O)(=O)c1ccc2c(c1)OCCCO2)N1CCN(c2ccc(F)cc2)CC1,inactive
10,CC(C)(C)OC(=O)C[C@@H]1C/C=C\C[C@@H](CC(=O)N[C@@H](CO)Cc2ccccc2)C(=O)N2CCC[C@H]2COC1=O,inactive
11,CC/C(=N\NC(=S)NC(C)C)c1ccc(OC(F)F)cc1,22.4 µM (active)
12,O=C(CNC(=O)c1ccco1)NNC(=O)c1ccc(Br)cc1,inactive
13,CSCCC(NC(=O)c1ccccc1)C(=O)N1CCN(Cc2ccc(Cl)cc2)CC1 (stereo unspecified),inactive
14,CCCCNc1c(-c2ccc(OC)c(Sc3ccc(OC)cc3)c2)nc2ccc(Cl)cn12,inactive
15,O=C(NCc1ccccc1CN1CCCC1)C1CCN(S(=O)(=O)c2ccc(Cl)cc2)CC1,inactive
16,CCCCN(CC(=O)Nc1cccc(S(=O)(=O)N2CCCC2)c1)Cc1nc2ccccc2c(=O)[nH]1,inactive
17,CCOc1ccc(S(=O)(=O)Nc2ccc(C(=O)NCCCN3CCCC3=O)cc2)cc1,inactive
18,CN(CC(=O)Nc1ccc(Cl)c(C(F)(F)F)c1)C(=O)CCC(=O)c1ccccc1,inactive
19,O=C(c1ccc(S(=O)(=O)NCc2ccco2)cc1)N1CCN(c2ccccc2)CC1,inactive
20,CC(C)(C)OC(=O)C[C@@H]1C/C=C\C[C@@H](CC(=O)N[C@H](CO)Cc2ccccc2)C(=O)NCCOC1=O,inactive
21,CC(C)n1ncc2c(C(=O)Nc3ccc(CC#N)cc3)cc(C3CC3)nc21,inactive

row,SMILES,Potency
1,O=C1C=CN2CCCC2CC1 (stereo unspecified),inactive
2,O=C(c1ccc(N2CCOCC2)c([N+](=O)[O-])c1)N1CCN(c2ccccc2F)CC1,inactive
3,COc1cccc(CNC(=O)COc2cc(O)c3c(c2)OC(C)(C)CC3=O)c1,inactive
4,O=C(Cc1ccc(S(=O)(=O)N2CCOCC2)s1)N1CCN(c2ccc(C(F)(F)F)cc2[N+](=O)[O-])CC1,inactive
5,Oc1ccccc1CN1CCN(C(c2ccccc2)c2ccccc2)CC1,inactive
6,COc1ccc(S(=O)(=O)N2CCCCCC2)cc1C(=O)N(C)Cc1cccc(OC)c1OC,inactive
7,O=C(CN(Cc1ccc(Br)cc1)S(=O)(=O)c1ccccc1)NCc1ccncc1,inactive
8,CCN(CC)S(=O)(=O)c1ccc(N2CCN(C)CC2)c(NC(=O)Nc2ccccc2F)c1,inactive
9,CC1CCCCC12NC(=O)N(CC(=O)OCc1c(F)cccc1Cl)C2=O (stereo unspecified),inactive
10,COc1cccc(N2CCN(CC(=O)Nc3ccnn3C3CCCC3)CC2)c1,inactive
11,CC(=O)c1c(C)[nH]c(C(=O)COC(=O)c2cccs2)c1C,inactive
12,Cc1c(C(=O)Nc2cccc(S(=O)(=O)N3CCOCC3)c2)oc2ccccc12,inactive
13,Cc1ccc(-n2ncc3c2CC(C)(C)CC3NC(=O)Cc2c(C)noc2C)cc1 (stereo unspecified),inactive
14,CC(C(=O)Nc1ccc(S(=O)(=O)N2CCCC2)cc1)N(C)Cc1ccc(F)cc1 (stereo unspecified),inactive
15,Cn1c(CC(=O)NNC(=O)c2ccccc2F)nc2ccccc21,inactive
16,COc1cc(Cl)ccc1OCc1cc(C(=O)N(C)CCc2c(C)n[nH]c2C)no1,inactive
17,CCOC(=O)N1CCN(C(=O)c2ccccc2N(Cc2ccccc2)S(=O)(=O)c2ccc(OC)cc2)CC1,15.8 µM (active)
18,Cc1cccc(NC(=O)c2ccc(S(=O)(=O)N(C)c3ccccc3)cc2)n1,inactive
19,CN=C(Nc1cccc(S(=O)(=O)N2CCOCC2)c1)c1ccccc1,inactive
20,COc1ccc(S(=O)(=O)N(C)C[C@H]2Oc3c(NC(=O)Nc4ccc5c(c4)OCO5)cccc3C(=O)N([C@H](C)CO)C[C@@H]2C)cc1,inactive
21,C[C@H](OC(=O)n1ccnc1)[C@@H]1O[C@@]2(C)CCC[C@@H]1O2,inactive

row,SMILES,Potency
1,NC(=O)c1ccccc1N(Cc1ccccc1)S(=O)(=O)c1ccccc1,inactive
2,CSCc1nnc(NC(=O)c2ccc(S(=O)(=O)N3CCCCC3C)cc2)o1 (stereo unspecified),inactive
3,CCN(CC)S(=O)(=O)c1ccc(CNC(=O)CN2C(=O)NC3(CCc4ccccc43)C2=O)cc1 (stereo unspecified),inactive
4,CCCN(CC(=O)NC(=O)NC1CCCCC1)CC(=O)Nc1cc(Cl)ccc1Cl,inactive
5,COc1ccc(C)cc1NC(=O)CN1c2cccc3cccc(c23)S1(=O)=O,inactive
6,COc1cc(C#Cc2ccc3cc(CCCO)oc(=O)c3c2)cc(OC)c1,14.6 µM (active)
7,COc1cc(OC)cc(-c2c(-c3cccs3)c3cc(-c4ccc(OC)cc4F)ccc3n2C)c1,inactive
8,CC(C)CN(C(=O)COC(=O)c1ccc(Cl)c(N)c1)c1c(N)n(Cc2ccccc2)c(=O)[nH]c1=O,inactive
9,CN(CC(=O)Nc1ccc(OC(F)F)cc1)S(=O)(=O)/C=C/c1ccccc1,inactive
10,COc1ccc(C2CC(=O)Nc3cc(C)c(C)cc32)c(OC)c1OC (stereo unspecified),inactive
11,COc1ccc(-c2noc(CCC(=O)N3CCN(c4cccc(C)c4)CC3)n2)cc1,inactive
12,COc1ccc(NC(=O)c2sc(N)nc2-c2ccccc2)cc1,12.6 µM (active)
13,CC(=O)Nc1ccc(SC[C@H](Cc2ccccc2)N2CC[C@@H](C)CCC2=O)cc1,inactive
14,COC(=O)[C@H](Cc1ccccc1)NC(=O)Nc1ccc(OC)cc1,inactive
15,Cc1ccc(N2C(=O)N3[C@@H]4c5ccccc5OC[C@@H]4[C@@H](c4ccccc4)[C@@]3(C)C2=O)cc1,inactive
16,C=CC[C@H](CC(=O)OC(C)(C)C)C(=O)OC[C@H]1CCCN1C(=O)[C@H](CC=C)CC(=O)N(CCO)Cc1ccccc1,inactive
17,COc1ccc(S(=O)(=O)N2CCCCCC2)cc1NC(=O)Cc1ccc(OC)c(OC)c1,inactive
18,O=C(NCCc1ccco1)c1ccc(OCc2cn3ccccc3n2)cc1,inactive
19,CC(C)c1ccc(S(=O)(=O)N2CCN(C(C)C(=O)NC3CCCC3)CC2)cc1 (stereo unspecified),inactive
